PubChem BioAssay AID1578 (Sanford-Burnham Center for Chemical Genomics, 2009)
The whole screen tested about 290,000 compounds, of which about 3,000 (1%) were called active. For the sample, actives were picked, then their nearest neighbours and some compounds at random. Unmarked numbers belong to inactive results. Rule as the data show it: active = inhibition mostly above about 36% (no sharp cut-off); inactive = mostly below about 34%.

Assay: inhibition of NOD1-driven NF-kB reporter – cell-based, luminescence, uHTS, primary screen (AID 1578);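 also: HEK-293T reporter cells stimulated with the NOD1 agonist gamma-tri-DAP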
Details: NOD1-driven NF-kB luciferase reporter cells, at 4 µM, stronger effect = higher value

Row | Structure (SMILES) | inhibition
1 | Clc1nccnc1-c1ccccc1 | -25.1%
2 | CC(C)[C@H](NC(=O)[C@@H]1Cc2ccccc2CN1)C(=O)NC1CCCCC1 | -12.1%
3 | Cc1cccc(N(Cc2ccccc2)C(=O)CCl)c1 | -31.5%
4 | COn1c(-c2ccccc2)nc2ccc(Cl)cc21 | -72.4%
5 | O=C(O)c1cc(S(=O)(=O)O)cc(Nc2c3ccccc3nc3ccccc23)c1O | 30.7% (active)
6 | COc1cc(O)c(C(CCN2CCOCC2)c2ccc(N(C)C)cc2)c(OC)c1 (configuration not stated) | 4.8%
7 | Oc1c(Br)cc(C=Nc2ccc3nc(-c4ccccc4)[nH]c3c2)c(O)c1Br | 33.9%
8 | COC(CN(C(=O)CCl)C(C(=O)NC1CCCCC1)c1ccc(C)cc1)OC (configuration not stated) | 68.9%
9 | O=C(c1ccc(S(=O)(=O)Nc2ccccc2)cc1)N1CCCCCCC1 | -14.1%
10 | O=C1C=C(c2cccs2)C[C@H](c2ccccc2)[C@H]1n1nnc([N+](=O)[O-])n1 | 42.1%
11 | Cc1cc(C)n(Cc2ccc(Cl)c(Cl)c2)c(=O)c1S(=O)(=O)c1ccccc1 | 5.3%
12 | CC(C)=CCN1CCN(C/C(Cl)=C/c2ccccc2)CC1CCO (configuration not stated) | 1.6%
13 | COCCn1c(SCC(=O)Nc2ccc(S(N)(=O)=O)cc2)nc2ccccc21 | -3.5%
14 | Cc1ccc(OCC(O)CNC2CCCC2)cc1C (configuration not stated) | 62.6% (active)
15 | C=CCn1c(C)cc(C2=NNC(=Nc3ccc(C)cc3)SC2)c1C | -66.7%
16 | O=C(COC(=O)c1ccccc1C(=O)c1ccccc1)Nc1ccc(SC(F)F)cc1 | 7.1%
17 | COc1cccc(-n2cnc3sc(C)cc3c2=O)c1 | -25.1%
18 | COc1cccc(NC(=O)c2ccc(NC(=O)C(C)(C)C)cc2)c1 | -63%
19 | c1ccc(C2[C@H]3CN(Cc4cccnc4)[C@H](c4ccccc4)C34CC2(c2ccccc2)C4)cc1 (some centres not stated) | -5.1%
20 | CCOc1ccc(N=Nc2ccc(O)c3ncccc23)cc1 | 25.7%
21 | CCCn1cccc(C(=O)Nc2ccc(OC)cc2)c1=O | -3.2%
22 | CCN1CCN(c2ccc(NC(=O)c3cnccn3)cc2)CC1 | -37.5%
23 | Cc1c(C2=CCN(S(=O)(=O)c3ccc(Br)cc3)CC2)c2ccccc2n1C | 0.5%
24 | COc1ccc(C(=O)Nc2cc(OC)c(Cl)cc2OC)cc1 | -33.1%
25 | Cc1ccc(NC(=O)CCCc2nc3ccccc3s2)c(O)c1 | -33.8%

Row | Structure (SMILES) | inhibition
26 | O=C(O)Cc1sc(-c2ccccc2Cl)nc1-c1ccccc1 | 44% (active)
27 | O=C(/C=C/c1ccccc1)Nc1ccc2c(c1)OCCO2 | -2.7%
28 | CC(=O)c1ccc(NC(=O)C2CCCN(C(=O)c3ccc(Cl)cc3)C2)cc1 (configuration not stated) | -22.6%
29 | COc1ccc(OCC(=O)Nc2ccc(NC(=O)c3ccccc3Cl)c(OC)c2)cc1 | -16.9%
30 | Cc1cc(-n2cnc(-c3cn[nH]c3C)n2)no1 | -8.9%
31 | O=C(NCc1ccccc1)C1CCN(c2nc(-c3ccccc3)nc3c2CCC3)CC1 | 15.8%
32 | Nc1nc(Nc2ccc(Cl)cc2)nc2ccccc12 | 24.4%
33 | COc1ccc(NC(=O)Cc2nnc(SCC(=O)NC3CCCCC3C)n2C)cc1 (configuration not stated) | 17.2%
34 | Nc1ccccc1C#CCCCCO | -18.4%
35 | CN(C1CCCCC1)C(CNS(=O)(=O)c1ccc(Cl)cc1)c1ccccc1 (configuration not stated) | -15.5%
36 | Cc1ccc(S(=O)(=O)c2cc3c(=O)n4ccccc4nc3n(C)c2=N)cc1C | -7.1%
37 | Cc1ccc(O)c(C(=O)c2cc(C#N)c(=O)n(C(C)c3ccccc3)c2)c1 (configuration not stated) | -4.6%
38 | Cc1nn(C)cc1-c1n[nH]c(=S)n1-c1ccc(F)cc1 | -1.9%
39 | CC(C)Cn1c(N)c(C(=O)COC(=O)c2ccc(Cl)cc2)c(=O)n(C)c1=O | 4.6%
40 | CC(C)(C)C(=O)COC(=O)CCc1nc2ccccc2[nH]c1=O | 2.2%
41 | Cc1nnc(NC(=O)CSc2ccc(-c3ccc(Cl)cc3)nn2)s1 | -24.7%
42 | CCC(=O)Nc1nc2ccc3sc(C)nc3c2s1 | 17.2%
43 | COc1cc(Cl)cc(/C=C/c2ccc3cccc(O)c3n2)c1OC | 8.1%
44 | COCCCNC(=O)Cn1c(=O)n(Cc2ccc(F)cc2)c(=O)c2sccc21 | -8.2%
45 | O=C1CSC(c2ccccc2F)N1CCN1CCCCC1 (configuration not stated) | -19%
46 | Cc1[nH]n(-c2cccc(Cl)c2)c(=O)c1-c1ccccc1 | -18%
47 | O=c1c2ccccc2cnn1CCOc1cccc(Br)c1 | -51.9%
48 | c1coc(C2=NCCc3ccccc32)c1 | -18%
49 | CCCN1CCN(C(=O)c2oc3c(Cl)cccc3c2C)CC1 | 11.7%
50 | CNc1ccc(Cl)nn1 | -42.7%

Row | Structure (SMILES) | inhibition
51 | c1coc(CNc2nc(-c3ccncc3)cs2)c1 | -35.7%
52 | Cc1ccc(C)c(C(C)NC(=S)NCc2ccc(F)cc2)c1 (configuration not stated) | 52.6% (active)
53 | Cc1ccc(Nc2ncnc3c2nnn3Cc2ccccc2)cc1 | -7.5%
54 | O=C(CSc1cccc2cccnc12)N/N=C/c1ccc(O)cc1 | -3.1%
55 | c1ccc(OCc2nc3ccccc3s2)cc1 | -39.1%
56 | COC(=O)c1ccc2nc(-c3ccc4c(c3)OCO4)cn2c1 | 68.3% (active)
57 | CC1=CN2C(=N)/C(=C/c3ccc([N+](=O)[O-])o3)C(=O)N=C2S1 | 78.2% (active)
58 | O=C(Nc1cccnc1)c1cc(-c2ccc(Br)cc2)nc2ccccc12 | -14.6%
59 | COc1ccccc1-c1cc(C(=O)N/N=C/c2sccc2C)c2ccccc2n1 | -11.4%
60 | C=CCn1c(SCCOc2ccc(OC)cc2)nnc1C(C)NC(=O)Cc1ccc(OC)cc1 (configuration not stated) | 74.9% (active)
61 | CC(=O)Nc1ccc(-c2csc(-c3cccnc3)n2)cc1 | -31.8%
62 | COc1ccc(-c2nn(CC(=O)Nc3ccc(Cl)c(Cl)c3)c(=O)c3ccccc23)cc1 | 15.6%
63 | Cn1c(=O)n(C)c2cc(/C=N/NC(=O)c3ccc(Cl)cc3)ccc21 | -11.1%
64 | CC1=CC(C)(C)N2C(=O)C3(C(C#N)=C(N)Oc4cc(C)oc(=O)c43)c3cccc1c32 (configuration not stated) | -1.1%
65 | CC(C)(C)n1cnc2cc(NS(=O)(=O)c3ccc(Br)cc3)ccc21 | 7.7%
66 | O=C(Nc1ccc(F)cc1)c1nc[nH]c1C(=O)Nc1ccc([N+](=O)[O-])cc1 | 45%
67 | Cc1nc2cc(NS(=O)(=O)c3c(C)c(C)cc(C)c3C)ccc2s1 | 22.1%
68 | CCOC(=O)c1cnc(Nc2nc3ccccc3o2)nc1C | 78.1% (active)
69 | CCNc1nc(Oc2ccc(C(=O)OC)cc2)nc(N(C)C)n1 | -15.3%
70 | CCc1nc(SCC(=O)N2CCC(Cc3ccccc3)CC2)c2c(=O)n(C)c(=O)n(C)c2n1 | 34%
71 | CC(=O)Nc1ccc2sc(C)nc2c1 | -14.2%
72 | Cc1ccc(C2C(/C=C3/SC(=S)NC3=O)=C(c3cccs3)Oc3ccccc32)cc1 (configuration not stated) | 88% (active)
73 | CC(Oc1ccc(Cl)cc1Cl)c1nc(-c2ccc(NC(=O)c3ccco3)cc2)no1 (configuration not stated) | -12.3%
74 | Oc1ccc(/C=N\Nc2nncc(-c3ccccc3)n2)cc1 | 59.3% (active)
75 | Cc1ccc(Cn2nc(C)c(NC(=O)CCCn3nc([N+](=O)[O-])c(Cl)c3C)c2C)cc1 | -25.5%

Row | Structure (SMILES) | inhibition
76 | O=c1[nH]c2ccc(NC(=S)NC3CCCCC3)cc2[nH]1 | 0.4%
77 | O=c1c(Cl)c(NCCCO)cnn1-c1nc2ccccc2[nH]1 | 10.3%
78 | Cc1ccc(S(=O)(=O)N2CCOC23CCN(C(=O)c2ccc(Cl)cc2Cl)CC3)cc1 | -26.1%
79 | CCCC(=O)C1=C(O)C(C(=O)OC)C(C)(C)CC1=NC (configuration not stated) | 11.5%
80 | COc1ccc(N(C(=O)c2ccco2)C(C(=O)NC2CCCC2)c2cccs2)cc1OC (configuration not stated) | 2.7%
81 | Cc1cc(C)c2c(N)c(C(=O)NN)sc2n1 | -9.3%
82 | Oc1ccc(N=Nc2ccc3c(c2)OCCO3)c2ncccc12 | 106% (active)
83 | CCCCc1ccc(NC(=O)C(=O)NCCN2CCN(C(=O)c3ccc([N+](=O)[O-])cc3)CC2)cc1 | 0.1%
84 | COC(=O)c1cccc(NC(=O)C2COc3ccccc3O2)c1 (configuration not stated) | -42.9%
85 | O=C(Cc1ccc([N+](=O)[O-])cc1)N1CCN=C1SCc1ccccc1 | -5%
86 | Cc1nc2ccccn2c1C(=O)/C=C/c1cccc([N+](=O)[O-])c1 | 101% (active)
87 | COc1ccc(CNC(=O)Cn2cncn2)cc1OC | -12.9%
88 | CC[n+]1ccc(/C=C/c2c[nH]c3ccccc23)cc1 | 3.8%
89 | O=C(Nc1nc(-c2ccc3c(c2)OCO3)cs1)C1CC1 | -36.4%
90 | O=c1[nH]c(CCl)nc2cc(-c3ccc(Cl)cc3)sc12 | 92.6% (active)
91 | COc1cccc(/C=N/Nc2ccc([N+](=O)[O-])cc2)c1O | -2.8%
92 | Cc1ccc(S(=O)(=O)N(C)c2cc(S(=O)(=O)N3CCOCC3)c(C)cc2C)cc1 | -26.1%
93 | O=C(Nc1cc2ccccc2oc1=O)c1ccccc1 | 22.4%
94 | Cc1nc2ccc(S(=O)(=O)NCC(=O)N3CCN(c4ccccn4)CC3)cc2s1 | 8.2%
95 | Cc1cc(Cl)ccc1OCC(=O)Nc1ccncc1 | 23.8%
96 | Cc1ccc(N(CCC#N)C(=O)CSc2ccc3c(c2)OCCO3)cc1 | 3.9%
97 | Cc1cc(Oc2ccc(N)cn2)ccc1Cl | 4.5%
